Measured values: PubChem BioAssay (NCATS)
Records with an inconclusive call do not appear. Where a call stands in place of a potency, no number is given. Unmarked numbers belong to inactive results. Activity calls are given as the source filed them. Calls come from the whole dose curve.

What follows are compounds tested against Cytochrome P450 1A2 (Homo sapiens) (UniProt P05177) (assay: p450-cyp1a2 (AID 410)). Details: recombinant CYP1A2, luciferin-ME demethylation, luminescence; series mostly up to 11.4 µM.
Sequence of Cytochrome P450 1A2 (Homo sapiens) (P05177 whole entry, looked up): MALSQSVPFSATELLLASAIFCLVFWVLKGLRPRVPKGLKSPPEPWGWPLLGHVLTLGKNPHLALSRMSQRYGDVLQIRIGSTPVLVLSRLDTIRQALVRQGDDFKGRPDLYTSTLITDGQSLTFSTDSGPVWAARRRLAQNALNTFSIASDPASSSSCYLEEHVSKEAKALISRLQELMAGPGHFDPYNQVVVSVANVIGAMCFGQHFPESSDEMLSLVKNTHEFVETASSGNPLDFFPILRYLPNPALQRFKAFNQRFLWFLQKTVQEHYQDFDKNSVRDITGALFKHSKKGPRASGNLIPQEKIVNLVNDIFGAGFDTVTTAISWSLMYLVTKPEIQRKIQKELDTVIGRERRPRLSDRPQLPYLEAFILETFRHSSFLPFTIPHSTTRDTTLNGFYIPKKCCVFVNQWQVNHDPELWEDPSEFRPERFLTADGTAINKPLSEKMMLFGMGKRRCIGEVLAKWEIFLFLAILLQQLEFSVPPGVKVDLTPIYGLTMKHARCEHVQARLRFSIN
Method: The P450 gene superfamily is involved in metabolism and the clearance of xenobiotics. This assay used human CYP1A2 to measure the demethylation of luciferin 6' methyl ether (Luciferin-ME; Promega-Glo) to luciferin. The luciferin is then measured by luminescence after the addition of a luciferase detection regeant. Luciferin-ME concentration in the assay was equal to its Km for CYP1A2.
NCGC Assay Protocol Summary:
Two uL of enzyme and substrate mix (final concentrations: 20nM CYP1A2, 100uM Luciferin-ME, 100mM KPO4) were dispensed into a white, solid bottom 1536-well microtiter plate. 23nL of compound was transferred by a pin tool. The plate was incubated at room temperature for 10 min. Two uL of an NADPH regeneration solution (Promega supplied reagent) was dispensed and the reaction was allowed to continue for 60 min at room temperature. Then the reaction was stopped by reconstituted detection reagent. After another 20 min of incubation the plate was read on the ViewLux (Perkin Elmer) at 60 sec exposure and 2x2 binning. This protocol was carried out with Promega-Glo reagents and further information can be found at http://www.promega.com/tbs/tb325/tb325.pdf. Data were normalized to the to AC100 inhibition (57 uM furafylline).
Potency is the fitted concentration of half-maximal effect.

Row | Structure (SMILES) | Potency | activity change, negative = inhibition
1 | Cc1nc(CN2CCCCC2)c(O)c(=O)[nH]1 | inactive | 
2 | O=P(O)(CCP(=O)(O)c1ccccc1)c1ccccc1 | inactive | 
3 | Nc1nc(=O)c2[nH]cnc2n1O | inactive | 
4 | CCOC(=O)C(C)(C)[C@H](O)C(C)C | inactive | 
5 | O=S(=O)(c1ccccc1)N1CN2CN(C1)CN(S(=O)(=O)c1ccccc1)C2 | inactive | 
6 | C[C@@]12C(=O)OC(=O)[C@@]1(C)[C@H]1CC[C@@H]2O1 | inactive | 
7 | Cc1cccc(CNc2nc(-c3cccnc3)nc3ccccc23)c1 | 631 nM (active) | 
8 | Cc1ccc(-c2nnc(-c3ccc4ccccc4c3)o2)cc1 | 631 nM (active) | 
9 | O=S(=O)(O)c1ccc(N=Nc2ccccc2)cc1 | inactive | 
10 | CCCCC/C=C\C[C@H](O)/C=C\c1cccc(C[C@H](O)CCCCO)n1 | inactive | 
11 | COc1c(NC(C)=O)c2ccccc2c2ccccc12 | 398 nM (active) | 
12 | O=C(CSc1nc2ccccc2s1)c1sc2sc3ccccc3[n+]2c1O | 5010 nM (active) | 
13 | O=C(NCCO)c1ccc(Cl)cc1 | 3980 nM (active) | 
14 | N#C/C(=C\Nc1ccccn1)C(=O)c1ccco1 | inactive | 
15 | O=C(O)[C@@H]1[C@@H](C(=O)Nc2ncccn2)[C@@H]2C=C[C@@H]1O2 |  | -13.2% [at 2.29 µM]
16 | N=C(N)c1ccc(-c2ccc(-c3ccc(C(=N)N)cc3)o2)cc1 | inactive | 
17 | O=C(O)c1ccc(S(=O)(=O)N=Nc2c(O)[nH]c3ccccc23)cc1 | inactive | 
18 | O=C(CC1(O)CCCCC1)OC1CCCC1 | inactive | 
19 | C[C@@H](CN1CCC(Cc2ccccc2)CC1)[C@H](O)c1ccc(O)cc1 | 12600 nM (active) | 
20 | CN1C[C@@H](O)[C@@H](O)[C@@H](O)[C@@H]1CO | inactive | 

Row | Structure (SMILES) | Potency | activity change, negative = inhibition
21 | Cn1ccnc1C[C@@](C)(O)c1ccccc1 | inactive | 
22 | NCCNC(=S)S |  | -13.2% [at 2.29 µM]
23 | NS(=O)(=O)c1ccc(NC2(C(=O)O)CCCC2)cc1 | 794 nM (active) | 
24 | CC(=O)Nc1ccc2c(c1)C(=Nc1ccc(C(=O)O)cc1)c1ccccc1-2 | 316 nM (active) | 
25 | OCCCSCCO |  | -19.1% [at 2.29 µM]
26 | Clc1ccccc1C(Nc1ncccn1)Nc1ncccn1 | inactive | 
27 | N.N.N.N.N.N.N.N.N.N.N.N.N.N.O.O.[Ru].[Ru].[Ru] | inactive | 
28 | O=C(CSc1nc2ccc([N+](=O)[O-])cc2s1)c1ccc2ccccc2c1 | 3160 nM (active) | 
29 | CN(C)c1ccc(C(=C2C=CC(=[N+](C)C)C=C2)c2c(O)c(S(=O)(=O)O)cc3cc(S(=O)(=O)O)ccc23)cc1 | 3980 nM (active) | 
30 | [N-]=[N+]=NC[C@@H]1O[C@@H](n2cnc3c(N)ncnc32)[C@@H]2O[C@@H]21 | inactive | 
31 | OCCCNCc1ccccn1 |  | -20% [at 2.29 µM]
32 | O[C@@H](COc1cccc2ccccc12)CN1CCOCC1 | 3980 nM (active) | 
33 | N#C/C(=C\N1CCNC1=S)C(=O)c1ccc2ccccc2c1 | 1580 nM (active) | 
34 | CC(=O)OC(C)(C)N=Nc1ccc(Br)cc1 | 3160 nM (active) | 
35 | Fc1cccc(CSc2ncnc3c2ncn3[C@H]2CCCS2)c1 | 501 nM (active) | 
36 | O=C1C2[C@@H](c3ccccc3)N[C@@H](c3ccccc3)C1[C@H](c1ccccc1)N[C@H]2c1ccccc1 | inactive | 
37 | Nc1nc(Cl)cc(NCCO)n1 | inactive | 
38 | Oc1c(Cl)cc(CN(Cc2cc(Cl)c(O)c(Cl)c2)C2CCCCC2)cc1Cl |  | 11.3% [at 2.29 µM]
39 | CSC(N)=NCCC[C@@H](N)C(=O)O | inactive | 
40 | S=C(CSc1ccccc1)Nc1cccc2ccccc12 | 1260 nM (active) | 
